Data reported in the supplement of paper PMC3334620.
The full ranking holds about 33,000 sequences; the median of “E-score (-0.5 to 0.5)” is about -0.035, and the highest 2% start at about 0.35. The sample holds the highest values, similar sequences and a random draw of the others, so the mix is not that of the screen.

biological target: T1, Pdr3 (UniProt P33200); test: PBM E-score (8-mer binding enrichment) (E-score (-0.5 to 0.5)); higher = stronger / more preferred TF binding; details: protein concentration: 200 nM; construct: GST-full length
T1 sequence: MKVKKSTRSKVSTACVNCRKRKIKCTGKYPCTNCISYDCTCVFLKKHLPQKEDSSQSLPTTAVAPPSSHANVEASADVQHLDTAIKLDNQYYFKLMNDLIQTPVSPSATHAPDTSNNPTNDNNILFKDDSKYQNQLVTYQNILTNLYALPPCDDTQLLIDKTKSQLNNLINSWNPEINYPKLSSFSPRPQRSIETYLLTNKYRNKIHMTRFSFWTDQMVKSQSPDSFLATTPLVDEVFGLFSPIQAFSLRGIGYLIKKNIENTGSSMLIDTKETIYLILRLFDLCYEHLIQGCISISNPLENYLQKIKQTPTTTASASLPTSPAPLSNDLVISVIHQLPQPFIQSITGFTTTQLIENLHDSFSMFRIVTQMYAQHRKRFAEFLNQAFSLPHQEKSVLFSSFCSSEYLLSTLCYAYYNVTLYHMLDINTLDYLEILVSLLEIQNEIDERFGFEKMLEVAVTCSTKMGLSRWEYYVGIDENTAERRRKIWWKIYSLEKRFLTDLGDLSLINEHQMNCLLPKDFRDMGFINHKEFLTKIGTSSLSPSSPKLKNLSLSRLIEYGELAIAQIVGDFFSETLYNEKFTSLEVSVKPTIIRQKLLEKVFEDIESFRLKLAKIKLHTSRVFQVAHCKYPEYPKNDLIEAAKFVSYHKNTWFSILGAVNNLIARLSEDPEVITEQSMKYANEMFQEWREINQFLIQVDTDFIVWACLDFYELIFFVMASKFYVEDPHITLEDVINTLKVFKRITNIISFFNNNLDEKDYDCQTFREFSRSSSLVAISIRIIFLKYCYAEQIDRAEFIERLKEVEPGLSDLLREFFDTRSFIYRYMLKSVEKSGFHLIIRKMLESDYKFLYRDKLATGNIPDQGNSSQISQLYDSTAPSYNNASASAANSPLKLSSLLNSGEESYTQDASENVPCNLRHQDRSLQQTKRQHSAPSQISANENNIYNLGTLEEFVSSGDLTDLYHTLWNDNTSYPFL
Method: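 Universal 'all 10-mer' protein binding microarrays (Agilent AMADID 015681) probed with GST-tagged S. cerevisiae TFs (full-length or DBD) made by in vitro transcription/translation (PURExpress), about 100-200 nM. Bound TF was detected with fluorescent anti-GST. Each ungapped 8-mer (which stands for itself and its reverse complement) is scored by the PBM enrichment score (E-score), a modified Wilcoxon-Mann-Whitney statistic from -0.5 to +0.5, computed with the Universal PBM Analysis Suite. Scale: above 0.35 generally sequence-specific binding.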

Sequence | PBM E-score
GGCCAGAC | 0.075
CTCTCGGC | 0.118
CACTTTAG | -0.149
ATCTCTTA | -0.0707
AGCGGTCC | 0.0698
GCCGTGAC | 0.133
CGGACGGA | 0.367
GTACTCGA | -0.0779
TACCGGCA | 0.214
ATGTCGTA | -0.238
CCACCCGG | 0.359
CATCGGAG | 0.0478
ATGCCCTC | -0.0557
CTAATCTC | -0.0806
CAGCCACG | 0.145
GACCCGGA | 0.369
TAACTGTA | -0.323
CCCGCATC | 0.0416
CATTAGAG | -0.234
CCGGACTA | 0.333
AGGTGTGA | -0.138
TCAATAGA | -0.262
AGTCGGAG | 0.134
ATACGGAC | 0.239

Sequence | PBM E-score
ATCTGGTC | -0.051
TCACGGAA | 0.464
CGGCTTGC | 0.197
GTCGGCGA | -0.0361
CCTCGGCG | 0.376
AAACGGAC | 0.189
AGTTCCGA | 0.456
CGCGGTAA | 0.36
CGCGTCCG | 0.272
GACGGAGC | 0.213
ACCCACAG | -0.278
ACAACTTC | 0.167
CCGTTTTC | 0.202
ATTTGACC | -0.0303
CGGCGCCA | 0.171
TGTGATAA | -0.121
CATTGCAC | -0.0987
GTTGCGGA | 0.236
ATGTTCAG | -0.207
GGACCGGA | 0.382
CCTCCGCA | 0.00168
CAATTCCA | 0.0797
TACGGCAA | -0.034
CCAATTAC | -0.099

Sequence | PBM E-score
TAGCGGAA | 0.357
CTGAAGTC | 0.0005
AGGCGAAC | -0.114
ACATCCAC | -0.04
GTGCCTAA | -0.288
GGGGCGGA | 0.359
CTAGGTTC | 0.154
ATGTGGTA | -0.0392
ACGCCGAT | -0.0606
AGTCAAAA | -0.104
ATCGCGGG | 0.186
GGATCGAA | 0.133
ACCGGCCG | 0.35
CCGGGGTA | 0.341
AATTCAGC | 0.0247
AATCCCGC | 0.333
CAACCGGA | 0.379
ACGTGGAA | -0.0114
AGACGGGC | 0.0159
AAATTCCG | 0.418
ACGTAGCT | -0.31
AGGCATTG | -0.0729
ATTACGGA | 0.361
CGTTCCGC | 0.453

Sequence | PBM E-score
CCGATCCG | 0.371
ATGTCGGC | -0.0499
CACGGGAA | 0.223
CGCATGAG | -0.164
ACTAGAGG | -0.161
AAGCCCGC | 0.213
ACGGGAAA | 0.277
CGCTGGAC | -0.075
ATCTCGGA | 0.376
CCGGAATA | 0.437
ACGGAATA | 0.445
AATTCCTG | -0.021
CCGGAGTA | 0.367
CATAACGC | -0.102
CGCACGGA | 0.413
AGGGTGTG | -0.0975
GGTCGGAC | 0.15
AAATAGTA | 0.152
ACCGCCGA | 0.103
TATCCGAA | 0.307
GATCTGCA | -0.0215
CACGCGGC | -0.00292
ACGATCCC | 0.183
ACCTTTCT | -0.129
